In PubChem BioAssay (EPA / NIEHS) one finds outcome and AC50 data, which are given here for four compounds.

Conditions in all cases: mRNA level, 48 h; actives raise or lower the signal
Read-out in experiment [1]: JUN Transcription Factor, JUN (gene 3725)
As to the kind of experiment: LTEA_HepaRG_JUN: Life Technologies and Expression Analysis (LTEA) Assay for JUN Transcription Factor using HepaRG (AID 2283513). Put shortly: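 Read-out is JUN transcript level by TaqMan qRT-PCR, normalized to ACTB, GAPDH and POLR2A, after 48 h chemical treatment of HepaRG cells. Concentration-response spanned eight half-log points up to 100 uM in 0.5% DMSO.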

Read-out in experiment [2]: Lipase C (LIPC), LIPC (gene 3990)
As to the kind of experiment: LTEA_HepaRG_LIPC: Life Technologies and Expression Analysis (LTEA) Assay for Lipase C (LIPC) using HepaRG (AID 2283514). In short, it runs like this: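 HepaRG, 48 h exposure, 8-pt half-log series from 100 uM in 0.5% DMSO, duplicates. Readout: LIPC mRNA by Fluidigm qRT-PCR, housekeeping-normalized (ACTB/GAPDH/POLR2A). Gain or loss fitted bidirectionally against DMSO baseline.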

Read-out in experiment [3]: Lipoprotein lipase (LPL), LPL (gene 4023)
As to the kind of experiment: LTEA_HepaRG_LPL: Life Technologies and Expression Analysis (LTEA) Assay for Lipoprotein lipase (LPL) using HepaRG (AID 2283515). Put shortly: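 HepaRG, 48 h exposure, 8-pt half-log dilutions from 100 uM, 0.5% DMSO vehicle, duplicates; qRT-PCR (Fluidigm array) of LPL mRNA vs housekeeping genes; bidirectional curve fit relative to DMSO baseline.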

Read-out in experiment [4]: MicroRNA 122 (MIR122), gene 406906
As to the kind of experiment: LTEA_HepaRG_MIR122: Life Technologies and Expression Analysis (LTEA) Assay for MicroRNA 122 (MIR122) using HepaRG (AID 2283516). Also: the transcript read is the microRNA miR-122. Put shortly: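 Human liver HepaRG cultures receive test chemicals for 48 h at eight half-log concentrations from 100 uM. Expression is quantified by qRT-PCR with ACTB/GAPDH/POLR2A normalization and fitted bidirectionally against 0.5% DMSO.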

Read-out in a further experiment: MYC, MYC (gene 4609)
Briefly: LTEA_HepaRG_MYC: Life Technologies and Expression Analysis (LTEA) Assay for MYC using HepaRG (AID 2283518). In short, it runs like this: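 Expression changes were scored by TaqMan qRT-PCR with ACTB, GAPDH and POLR2A normalization. Cultures in serum-free induction medium received duplicate 8-point concentration series, highest 100 uM, for 48 h; DMSO (0.5%) served as baseline.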

Read-out in experiment [5]: matrix metalloproteinase-3 (MMP3), MMP3 (gene 4314)
Briefly: LTEA_HepaRG_MMP3: Life Technologies and Expression Analysis (LTEA) Assay for matrix metalloproteinase-3 (MMP3) using HepaRG (AID 2283519). In short, it runs like this: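 qRT-PCR read-out of MMP3 mRNA (normalised to three housekeeping genes) in HepaRG liver cells after 48 h chemical exposure; 8-point half-log series, top 100 uM, 0.5% DMSO vehicle. Bidirectional curve fitting against DMSO baseline.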

Read-out in experiment [6]: Paternally Expressed 10 (PEG10), PEG10 (gene 23089)
Briefly: LTEA_HepaRG_PEG10: Life Technologies and Expression Analysis (LTEA) Assay for Paternally Expressed 10 (PEG10) using HepaRG (AID 2283520). In short, it runs like this: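 Human HepaRG cultures are dosed for 48 h across an eight-point half-log series starting at 100 uM, with 0.5% DMSO as vehicle and baseline. Gain or loss of PEG10 transcript is measured by qRT-PCR and fitted in both directions.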

Read-out in experiment [7]: Nuclear factor NF-kappa-B p105 subunit (Homo sapiens) (UniProt P19838)
As to the kind of experiment: LTEA_HepaRG_NFKB1: Life Technologies and Expression Analysis (LTEA) Assay for Nuclear Factor Kappa B Subunit 1 (NFKB1) using HepaRG (AID 2283521).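 Also: differentiated human HepaRG liver cells in serum-free induction medium.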 In short, it runs like this:
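NFKB1 transcript was measured by TaqMan qRT-PCR on Fluidigm arrays, normalised to three housekeeping genes and fitted in both directions against 0.5% DMSO. HepaRG cells were dosed in duplicate for 48 h in serum-free induction medium, eight half-log steps from 100 uM.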

Read-out in experiment [8]: Protein phosphatase 2A (PPP2R4), PTPA (gene 5524)
Briefly: LTEA_HepaRG_PPP2R4: Life Technologies and Expression Analysis (LTEA) Assay for Protein phosphatase 2A (PPP2R4) using HepaRG (AID 2283522). Put shortly:
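Cells were plated, cultured 48 h, switched to serum-free induction medium, then dosed for 48 h (8 points, max 100 uM, 0.5% DMSO). RNA was isolated and PPP2R4 expression measured by TaqMan qRT-PCR.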

Read-out in experiment [9]: Pyruvate Dehydrogenase Kinase 4 (PDK4), PDK4 (gene 5166)
Briefly: LTEA_HepaRG_PDK4: Life Technologies and Expression Analysis (LTEA) Assay for Pyruvate Dehydrogenase Kinase 4 (PDK4) using HepaRG (AID 2283525). Put shortly:
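HepaRG (human liver line), 48 h chemical exposure, 8-pt half-log CRC top 100 uM, 0.5% DMSO vehicle, duplicates. Readout: TaqMan qRT-PCR of PDK4 mRNA, housekeeping-normalized; gain/loss fit relative to DMSO baseline.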

Read-out in experiment [10]: NAD(P)H dehydrogenase [quinone] 1 (NQO1), NQO1 (gene 1728)
Briefly: LTEA_HepaRG_NQO1: Life Technologies and Expression Analysis (LTEA) Assay for NAD(P)H dehydrogenase [quinone] 1 (NQO1) using HepaRG (AID 2283526). In short, it runs like this: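 Transcript induction or suppression is quantified by qRT-PCR in human HepaRG liver cells dosed for 48 hours. Eight half-log concentrations topping at 100 uM are used, with 0.5% DMSO as vehicle and baseline.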

Read-out in experiment [11]: Nuclear factor erythroid 2-related factor 2 (Homo sapiens) (UniProt Q16236)
Briefly: LTEA_HepaRG_NFE2L2: Life Technologies and Expression Analysis (LTEA) Assay for Nuclear factor erythroid 2-related factor 2 (NFE2L2) Transcription Factor using HepaRG (AID 2283527). In short, it runs like this:
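HepaRG, 48 h dosing, 8-pt half-log series from 100 uM in 0.5% DMSO, duplicates. Read-out: NFE2L2 mRNA by qRT-PCR (ACTB/GAPDH/POLR2A normalization). Bidirectional curve fit vs DMSO baseline.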

Read-out in experiment [12]: succinate dehydrogenase complex iron sulfur subunit B (SDHB), SDHB (gene 6390)
Briefly: LTEA_HepaRG_SDHB: Life Technologies and Expression Analysis (LTEA) Assay for succinate dehydrogenase complex iron sulfur subunit B (SDHB) using HepaRG (AID 2283528). In short, it runs like this:
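SDHB transcript level read by TaqMan qRT-PCR, housekeeping-normalised (ACTB, GAPDH, POLR2A), after 48 h chemical treatment of plated HepaRG cells; eight concentrations top 100 uM, half-log steps, 0.5% DMSO, duplicates; fitted both directions against DMSO.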

Read-out in experiment [13]: Signal transducer and activator of transcription 3 (Homo sapiens) (UniProt P40763)
Briefly: LTEA_HepaRG_STAT3: Life Technologies and Expression Analysis (LTEA) Assay for Signal transducer and activator of transcription (STAT3) using HepaRG (AID 2283529). Put shortly: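 HepaRG, 48 h exposure, 8-pt half-log series (top 100 uM), 0.5% DMSO vehicle, duplicates. Readout: STAT3 transcript by Fluidigm qRT-PCR, housekeeping-normalized; bidirectional fit vs DMSO baseline.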

Read-out in experiment [14]: solute carrier (SLCO1B1), SLCO1B1 (gene 10599)
As to the kind of experiment: LTEA_HepaRG_SLCO1B1: Life Technologies and Expression Analysis (LTEA) Assay for solute carrier (SLCO1B1) using HepaRG (AID 2283530). In short, it runs like this:
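Human HepaRG cultures treated for 48 h with an eight-concentration half-log series topping at 100 uM; SLCO1B1 measured by qRT-PCR and fitted bidirectionally relative to DMSO.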

Read-out in experiment [15]: sulfotransferase 2A1 (SULT2A1), SULT2A1 (gene 6822)
As to the kind of experiment: LTEA_HepaRG_SULT2A1: Life Technologies and Expression Analysis (LTEA) Assay for sulfotransferase 2A1 (SULT2A1) using HepaRG (AID 2283531). In short, it runs like this: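 Gene-expression endpoint in a human liver cell line: SULT2A1 mRNA change after 48 h chemical treatment, curves fitted in both directions relative to 0.5% DMSO vehicle. Concentrations spanned eight half-log steps from 100 uM.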

Read-out in experiment [16]: Transforming Growth Factor (TGFA), TGFA (gene 7039)
Briefly: LTEA_HepaRG_TGFA: Life Technologies and Expression Analysis (LTEA) Assay for Transforming Growth Factor (TGFA) using HepaRG (AID 2283532). Put shortly: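 qRT-PCR read-out of TGFA transcript, normalized to three housekeeping genes, fitted bidirectionally against 0.5% DMSO baseline. Human HepaRG cultures received chemicals for 48 h at eight half-log concentrations, top 100 uM.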

Read-out in experiment [17]: solute carrier (SLC22A1), SLC22A1 (gene 6580)
As to the kind of experiment: LTEA_HepaRG_SLC22A1: Life Technologies and Expression Analysis (LTEA) Assay for solute carrier (SLC22A1) using HepaRG (AID 2283524). Put shortly: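 qRT-PCR readout (TaqMan, Fluidigm arrays) of SLC22A1 transcript, normalized to three housekeeping genes; bidirectional curve fit relative to 0.5% DMSO vehicle. Differentiated human HepaRG cells, 48 h chemical exposure, top concentration 100 uM, half-log steps, eight points.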

Read-out in experiment [18]: matrix metalloproteinase-10 (MMP10), MMP10 (gene 4319)
As to the kind of experiment: LTEA_HepaRG_MMP10: Life Technologies and Expression Analysis (LTEA) Assay for matrix metalloproteinase-10 (MMP10) using HepaRG (AID 2283517). Put shortly: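 Transcript levels come from Fluidigm qRT-PCR normalized to three housekeeping genes, with curves fitted bidirectionally against 0.5% DMSO. Human HepaRG cells were dosed for 48 hours at concentrations up to 100 uM.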

In general, AC50 refers to the concentration at which the activity in the assay is half-maximal.

Active and inactive are the calls of the source. The calls were made as follows: active = hit-call score of the fitted dose curve at least 0.9, where 1 is the maximum; inactive = score below 0.9.

Sequence of Nuclear factor erythroid 2-related factor 2 (Homo sapiens) (Q16236 whole entry, looked up): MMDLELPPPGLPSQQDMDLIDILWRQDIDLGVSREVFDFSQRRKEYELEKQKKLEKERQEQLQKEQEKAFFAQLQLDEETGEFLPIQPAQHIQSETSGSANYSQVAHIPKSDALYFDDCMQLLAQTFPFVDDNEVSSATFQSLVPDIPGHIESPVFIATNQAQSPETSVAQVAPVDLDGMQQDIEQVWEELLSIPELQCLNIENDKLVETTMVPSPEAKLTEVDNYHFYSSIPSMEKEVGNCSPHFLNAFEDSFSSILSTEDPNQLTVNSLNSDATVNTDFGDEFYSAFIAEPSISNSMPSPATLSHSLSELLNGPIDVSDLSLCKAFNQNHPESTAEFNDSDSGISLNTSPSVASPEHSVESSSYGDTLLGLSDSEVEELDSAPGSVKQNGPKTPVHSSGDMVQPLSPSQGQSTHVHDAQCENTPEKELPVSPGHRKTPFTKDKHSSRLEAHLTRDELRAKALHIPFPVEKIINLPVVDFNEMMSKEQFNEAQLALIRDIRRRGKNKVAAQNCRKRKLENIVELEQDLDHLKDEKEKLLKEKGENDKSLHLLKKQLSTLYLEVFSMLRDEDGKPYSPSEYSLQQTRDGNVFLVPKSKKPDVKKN
Sequence of Signal transducer and activator of transcription 3 (Homo sapiens) (P40763 whole entry, looked up): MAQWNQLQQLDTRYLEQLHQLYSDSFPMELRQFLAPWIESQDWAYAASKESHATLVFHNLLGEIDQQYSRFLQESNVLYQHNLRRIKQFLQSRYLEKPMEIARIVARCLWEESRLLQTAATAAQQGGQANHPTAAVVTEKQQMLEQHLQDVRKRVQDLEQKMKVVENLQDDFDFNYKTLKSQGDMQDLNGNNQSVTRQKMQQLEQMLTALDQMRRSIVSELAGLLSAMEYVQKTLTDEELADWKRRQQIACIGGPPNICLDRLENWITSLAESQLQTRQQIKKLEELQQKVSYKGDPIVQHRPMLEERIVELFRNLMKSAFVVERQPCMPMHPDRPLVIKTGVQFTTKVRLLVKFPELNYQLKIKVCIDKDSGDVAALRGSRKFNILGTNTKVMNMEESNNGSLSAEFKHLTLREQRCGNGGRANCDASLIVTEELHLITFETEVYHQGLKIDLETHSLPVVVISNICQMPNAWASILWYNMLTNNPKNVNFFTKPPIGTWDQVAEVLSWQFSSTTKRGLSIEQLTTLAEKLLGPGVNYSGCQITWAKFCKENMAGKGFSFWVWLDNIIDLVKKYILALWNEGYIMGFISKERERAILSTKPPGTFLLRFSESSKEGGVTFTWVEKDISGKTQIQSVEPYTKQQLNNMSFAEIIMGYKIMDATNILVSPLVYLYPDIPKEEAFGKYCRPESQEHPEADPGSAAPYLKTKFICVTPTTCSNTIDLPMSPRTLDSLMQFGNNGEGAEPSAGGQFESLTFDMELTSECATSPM
Sequence of Nuclear factor NF-kappa-B p105 subunit (Homo sapiens) (P19838 whole entry, looked up): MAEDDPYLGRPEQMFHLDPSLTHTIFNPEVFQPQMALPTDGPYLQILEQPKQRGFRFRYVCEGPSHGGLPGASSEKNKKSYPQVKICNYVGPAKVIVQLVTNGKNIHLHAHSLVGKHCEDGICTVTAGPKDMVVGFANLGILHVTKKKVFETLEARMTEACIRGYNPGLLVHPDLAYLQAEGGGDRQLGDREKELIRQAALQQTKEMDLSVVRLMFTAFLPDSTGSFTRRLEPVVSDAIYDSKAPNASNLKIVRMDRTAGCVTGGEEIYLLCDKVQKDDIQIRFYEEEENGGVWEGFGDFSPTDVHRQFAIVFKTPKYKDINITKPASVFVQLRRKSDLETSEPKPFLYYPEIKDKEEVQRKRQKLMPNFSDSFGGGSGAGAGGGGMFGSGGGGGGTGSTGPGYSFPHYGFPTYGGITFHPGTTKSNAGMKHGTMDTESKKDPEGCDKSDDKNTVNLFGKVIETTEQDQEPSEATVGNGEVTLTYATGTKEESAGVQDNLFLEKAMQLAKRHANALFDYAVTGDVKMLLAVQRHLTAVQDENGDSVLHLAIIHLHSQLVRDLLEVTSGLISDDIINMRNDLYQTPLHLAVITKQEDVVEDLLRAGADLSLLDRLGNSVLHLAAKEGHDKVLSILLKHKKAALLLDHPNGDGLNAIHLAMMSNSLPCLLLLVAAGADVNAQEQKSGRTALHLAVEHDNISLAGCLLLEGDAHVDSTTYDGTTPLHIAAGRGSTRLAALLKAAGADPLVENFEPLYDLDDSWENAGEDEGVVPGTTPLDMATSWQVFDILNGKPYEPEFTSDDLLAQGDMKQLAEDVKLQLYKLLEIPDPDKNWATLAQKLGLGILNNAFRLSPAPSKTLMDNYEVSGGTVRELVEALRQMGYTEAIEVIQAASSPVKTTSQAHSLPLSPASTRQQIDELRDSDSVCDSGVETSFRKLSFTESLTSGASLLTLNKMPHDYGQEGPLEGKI

Turning to `CC(C)(O)c1cnn2c(-c3ccc(F)c(-c4c(F)cccc4C#N)c3)cnc2n1`, the outcome in experiment [1] was “inactive”; in experiment [3] it was “inactive”; in the experiment with MYC, MYC (gene 4609), “inactive”; in [5] it was “inactive”; in [6], “inactive”; in [7], “inactive”. Further, the compound was classed as inactive in experiment [8], in [9], in [10], in experiment [12], in experiment [13] and in experiment [14]. Further, in experiment [15], the result was inactive. The AC50 in experiment [2] is 2.9 µM (active); in experiment [4] it was 13.1 µM (active); in [11], 6.33 µM (active); in experiment [16], 12.6 µM (active).
Consider `OCCCl`, for which the outcome in experiment [1] is “inactive”; in [2] it was “inactive”; in experiment [4], “inactive”; with MYC, MYC (gene 4609) it was “inactive”; in experiment [5], “inactive”; in experiment [6] it was “inactive”. The outcome in experiment [8], in [17], in [9], in experiment [10], in experiment [11] and in experiment [12] was inactive. The call in experiment [13], in experiment [15] and in [16] was inactive.
On to `CC(C)(C)C(O)(CCc1ccc(Cl)cc1)Cn1cncn1` (configuration not stated), for which the compound was called inactive in experiment [1], in experiment [18], in experiment [5], in experiment [6], in [7] and in [10]. Moreover, the result in experiment [12], in experiment [13] and in [16] was inactive. Also, the AC50 in experiment [2] was 71.8 µM (active); in experiment [4], 78.1 µM (active); with MYC, MYC (gene 4609) it was 50 µM (active); in [8] it was 50 µM (active); in [9], 80.9 µM (active); in experiment [11], 50 µM (active). Moreover, the AC50 in experiment [15] was 80.2 µM (active).
For the compound `OCCOCCO`, the outcome in experiment [1] was “inactive”; in [2], “inactive”; in experiment [4], “inactive”; in the experiment with MYC, MYC (gene 4609) it was “inactive”; in [5], “inactive”; in experiment [6], “inactive”. Also, the compound was classed as inactive in [8], in experiment [9], in experiment [10], in [11], in [12] and in experiment [13]. The call in experiment [15] and in experiment [16] was inactive.
